# Bioassay records (PubChem BioAssay)
# This is a sample that favours compounds with a hit; in the whole collection about 19% have one here.
# TDP1 cell noCPT = qHTS for Inhibitors of human tyrosyl-DNA phosphodiesterase 1 (TDP1): qHTS in cells in absence of CPT; DT40 Tdp1-/- hTDP1 cells, no CPT, ATP luminescence, 48 h; Potency, µM (series often up to 46.2 µM), usual class: inhibitors; hit rate 15% among 420,000; AID 686978, 2013; note: nearly all actives have a fitted effect of over 55% in size
#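 Readout: luminescence from CellTiter-Glo after 30 min in the dark at RT. Cells: DT40 Tdp1-/- with stable hTDP1, 400/well. Exposure: compounds alone, ≥48 hr, 37 °C.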
# TDP1 cell CPT = qHTS for Inhibitors of human tyrosyl-DNA phosphodiesterase 1 (TDP1): qHTS in cells in presence of CPT | hit rate 12% among 420,000 | Potency, µM (series often up to 46.2 µM), usual class: inhibitors | chicken DT40 Tdp1-/-;hTDP1 cells + 20 nM CPT, ATP luminescence, 48 h | AID 686979, 2013; note: nearly all actives have a fitted effect of over 55% in size
#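 Chicken DT40 Tdp1-/- cells complemented with human TDP1, 400 cells/well, exposed to compounds plus 20 nM camptothecin for at least 48 h at 37 C; viability read as ATP content by CellTiter-Glo luminescence.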
# ELG1 DNA repair = qHTS screen for small molecules that inhibit ELG1-dependent DNA repair in human embryonic kidney (HEK293T) cells expressing luciferase-tagged ELG1; Potency, µM (series often up to 46.1 µM), most hits filed as inhibitors; HEK293T ELG1-luciferase reporter, luminescence, 16 h; DNA damage induced by 5-fluorouridine; hit rate 2.3% among 330,000; note: nearly all actives have a fitted effect of over 55% in size
#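 Overnight (16 hr) co-exposure of 2,000 cells/well to 5-fluorouridine and compound at 37 °C preceded detection. Luciferase was quantified via ONE-Glo luminescence; loss of signal denotes inhibition.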
# HT1080 IDH1KD tx = qHTS for induction of synthetic lethality in tumor cells producing 2HG: qHTS for the HT-1080-IDH1KD cell line. HT-1080 IDH1 knockdown viability, ATP luminescence, 48 h. Potency, µM (highest dose often 46.1 µM), hits mostly cytotoxic. hit rate 2% among 360,000
#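 After a 2 h attachment period, IDH1KD HT-1080 cells took pin-transferred compound for 48 h at 37 °C; ATP-based luminescence after 10 min room-temperature reagent incubation reported viability.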
# HT1080-NT tox = qHTS for induction of synthetic lethality in tumor cells producing 2HG: qHTS for the HT-1080-NT fibrosarcoma cell line. Potency, µM (top dose mostly 46.1 µM), usual class: cytotoxic. hit rate 1.6% among 360,000. HT-1080-NT fibrosarcoma viability, CellTiter-Glo ATP luminescence, 48 h;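 note: NT is the 2HG producing partner of a matched IDH1 knockdown line; nearly all actives have a fitted effect of over 55% in size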
#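 A 48-hour cytotoxicity screen used HT-1080-NT cells plated 2 hours before compound delivery. ATP-based CellTiter-Glo luminescence measured viability, normalized to DMSO and no-cell controls.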
# IL-1B inflam inh = qHTS for Inhibitors of Inflammasome Signaling: IL-1-beta AlphaLISA Primary Screen. THP-1 LPS/ATP IL-1B secretion, AlphaLISA, 16 h; stronger effect = lower value. activity change, % at 57.5 µM. hit rate 4.7% among 360,000. AID 743279, 2014; in the data active = activity change below about -50%; inconclusive = mostly about -30% to -49%
#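 THP-1 cells pretreated 1 hr with compounds (up to 57.5 uM final), then stimulated with LPS (250 ng/mL final) plus ATP (1.25 mM final); secreted IL-1B measured by AlphaLISA after 16 hr, decreased signal indicating inhibition.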
# Numbers stand for hits; n = inactive; u = inconclusive; x = no result given; [ ] = another dose, or the depositor's remark. Unless noted, calls come from the whole dose curve; as a rule, active = well fitted curve in the direction sought with a large enough effect; inconclusive = small, poorly fitted or top-dose-only effect, or another doubt; inactive = no such curve, though single readings can be large; an effect the other way counts as inactive or inconclusive.
SMILES,TDP1 cell noCPT,TDP1 cell CPT,ELG1 DNA repair,HT1080 IDH1KD tx,HT1080-NT tox,IL-1B inflam inh
CCCCC12CN3CC(C)(CN(C1)C3c1c(C)[nH]c(=O)[nH]c1=O)C2=O (stereo unspecified),n,n,x,x,x,x
Cc1ccc(NC(=O)COc2coc(CN3CCN(c4ccccc4)CC3)cc2=O)cc1,21µM,n,n,n,n,n
CC1CC(C)CN(CCOCCSc2ccccc2)C1 (stereo unspecified),16.4µM,u,n,n,n,n
CC(=O)c1c(C)oc2ccc(N(C(C)=O)S(=O)(=O)c3cccc([N+](=O)[O-])c3)cc12,u,21µM,u,n,n,n
CCOc1ccccc1N(CC(=O)NC1CCCC1)S(=O)(=O)c1ccc(C)cc1,21µM,u,u,n,n,n
O=C(CCS(=O)(=O)c1ccccc1)N(Cc1cccnc1)c1nc2ccc(F)cc2s1,5.8µM,3.3µM,x,x,x,x
CC(=O)c1ccc(NC(=O)CSc2nc(=O)n3cccc(C)c3n2)cc1,n,n,u,n,n,n
O=C1Nc2ccc(Cl)cc2/C1=C/C1CC=CCC1 (stereo unspecified),u,u,n,u,u,-90
Cn1c(=O)cc(OCC(=O)N2CCN(c3cccc(C(F)(F)F)c3)CC2)c2ccccc21,15µM,21µM,u,n,n,n
O=C(CCNC(=O)c1ccccc1)NNC(=O)COc1ccccc1Cl,n,n,n,n,n,n
NC(=O)C1CC(=O)N(c2ccc(OCc3ccc(Cl)c(Cl)c3)cc2)C1 (stereo unspecified),u,23µM,x,n,n,n
COc1ccc(CCC(=O)N/N=C/c2ccc3c(c2)OCO3)cc1,n,n,x,n,n,n
Cc1ccc(NC(=O)Nc2nnc(N3CCCCC3)s2)c(C)c1,n,n,x,x,x,x
CC(CCc1ccccc1)NC(=O)C1CCCN(c2nnc(-n3cccc3)s2)C1 (stereo unspecified),u,18µM,u,n,n,n
COc1ccccc1/C=C/C(C)=O,n,n,n,n,n,n
O=C(NCCOc1ccccc1)c1cccc(S(=O)(=O)N2CCN(Cc3ccccc3)CC2)c1,u,u,x,n,n,n
Cn1ccc2cc(S(=O)(=O)N3CCCC(C(=O)NCc4ccccc4)C3)ccc21 (stereo unspecified),n,n,x,x,x,x
Cc1nn(C)c(C)c1NC(=O)CCl,u,n,u,u,u,u
COC(=O)c1cccc(NC(=O)c2cc3sccc3n2C)c1,21µM,u,u,n,n,n
CCCOc1ccc(N)cc1N,4.1µM,5.2µM,u,u,u,u
COc1ccc(-c2nc(CSc3nnc(C)n4c3cc3sccc34)c(C)o2)cc1,n,n,x,x,x,x
COc1ccc(C2=NOC(C3(S(=O)(=O)c4ccccc4)CC(O)C3)C2)cc1 (stereo unspecified),n,n,x,n,n,n
CCc1nnc(NC(=O)CN2CCN(S(C)(=O)=O)CC2)s1,n,n,n,n,n,n
COc1ccccc1CNC(=O)C1CCCN(c2nc3ccccc3n3cccc23)C1 (stereo unspecified),13µM,u,x,x,x,x
CCCC(=O)N1CCCC1(C)C(=O)Nc1ccc2nc(C)ccc2c1 (stereo unspecified),n,n,x,n,n,n
O=C(Cc1cccc2ccccc12)N/N=C/c1ccc2cccc(O)c2n1,15µM,u,n,23µM,u,n
Cn1cnnc1Sc1cc(N2CCN(S(=O)(=O)c3ccccc3)CC2)ccc1[N+](=O)[O-],u,u,n,n,n,n
